We go through one molecule from PubChem BioAssay AID2284166 (EPA ToxCast).

Records with an inconclusive call do not appear. Active and inactive are the calls of the source. How the source made its calls: active means hit-call score of the fitted dose curve at least 0.9, where 1 is the maximum; inactive means score below 0.9.

Neuropeptide Y receptor type 2 (Homo sapiens), sequence (P49146 whole entry, looked up): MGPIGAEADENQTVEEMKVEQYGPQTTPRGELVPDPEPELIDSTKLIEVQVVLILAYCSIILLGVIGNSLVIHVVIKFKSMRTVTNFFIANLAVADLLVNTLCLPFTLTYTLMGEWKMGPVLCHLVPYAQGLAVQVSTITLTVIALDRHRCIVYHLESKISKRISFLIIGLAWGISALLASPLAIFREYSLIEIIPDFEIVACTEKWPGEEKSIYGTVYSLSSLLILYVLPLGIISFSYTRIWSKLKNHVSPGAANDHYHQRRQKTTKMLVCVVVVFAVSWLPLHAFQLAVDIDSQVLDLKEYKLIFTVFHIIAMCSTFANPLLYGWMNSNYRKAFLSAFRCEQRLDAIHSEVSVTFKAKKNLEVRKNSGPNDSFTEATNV

This test concerns the target Neuropeptide Y receptor type 2 (Homo sapiens) (UniProt P49146). Briefly: ERF_FR_GPCR_hNPY2R: Eurofins (ERF) G Protein-Coupled Receptor (GPCR) Radioligand Binding LeadHunter Assay for human Neuropeptide Y Receptor Y2 Agoniam. Here is the method:
ERF_FR_GPCR_hNPY2R is a biochemical, single-readout assay that uses extracted gene-proteins in a cell-free assay. Measurements were taken 1 hour after chemical dosing in a 96-well plate. See Y2 Human Neuropeptide Y GPCR Binding (Agonist Radioligand) Assay, Cerep.ERF_FR_GPCR_hNPY2R is an assay component calculated from the ERF_FR_GPCR_hNPY2R assay. It is designed to measure radioligand binding using a type of binding reporter as detected by scintillation counting with radiometry technology.Data from the assay component ERF_FR_GPCR_hNPY2R was analyzed at the assay endpoint, ERF_FR_GPCR_hNPY2R, in the positive analysis fitting direction relative to DMSO as the negative control and baseline of activity. Using a type of binding reporter, gain-of-signal activity can be used to understand changes in binding as they relate to gene NPY2R. To generalize the intended target to other relatable targets, this assay endpoint is annotated to the gpcr intended target family, where the subfamily is neuropeptide Y.
Human cells are incubated for 60 minutes at 37 C with [125I]peptide YY ligand (0.015 nM) and NYP as control inhibitor. Test Sample Requirements: Minimum for 1) Screen: 60 ul of 10 mM stock -OR- 1 mg (pre-weighed) for 10 uM final testing. 2) Dose Response: 90 ul of 10 mM stock -OR- 1 mg (pre-weighed) for a top concentration at 10 uM.
Regarding `O=C(/C=C/c1ccc(O)cc1)CC(=O)/C=C/c1ccc(O)cc1`, the molecule was classed as inactive.
